This is a sample that favours compounds with a hit; in the whole collection about 7.9% have one here.
SW480 rereplic – DNA re-replication induction in SW480 cells. SW480 DNA re-replication, Hoechst DNA content imaging, 48 h. Potency, µM (highest dose often 46.1 µM), most hits filed as activators. 340,000 tested, 1.8% active. AID 624297; also: nearly all actives have a fitted effect of over 55% in size
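First, 250 cells per well were seeded. Next, compound or vehicle (23 nL) was pinned in, plates sat 48 hr at 37 C. Finally Hoechst was added for 40 min before fluorescence scanning.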
HT1080 IDH1KD tx – kills HT-1080 cells with IDH1 knockdown | HT-1080 IDH1 knockdown viability, ATP luminescence, 48 h | Potency, µM (top dose mostly 46.1 µM), actives largely listed as cytotoxic | 360,000 tested, 2% active | AID 686971
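HT-1080-IDH1KD cells (IDH1 knocked down), 750/well in RPMI with 5% FBS, treated with compound 48 h at 37 degrees C. Viability by CellTiter-Glo luminescence, normalised to DMSO and no-cell wells; concentration-response curves classed.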
KB-3-1 tox – KB-3-1 parental cell cytotoxicity; Potency, µM (doses to about 46.1 µM), actives largely listed as cytotoxic; AID 1347075; 400,000 tested, 1.4% active; KB-3-1 viability, CellTiter-Glo ATP luminescence, 72 h; also: nearly all actives have a fitted effect of over 60% in size
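Cytotoxicity measured as CellTiter-Glo luminescence after 72 h at 37 C. Compound titrations were pinned onto drug-naive KB-3-1 parental adenocarcinoma cells grown in DMEM with 10% FBS, and normalized data fitted to concentration-response curves.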
KB-V1 MDR tox – kills drug-selected multidrug resistant KB-V1 cells. KB-V1 MDR cells viability, CellTiter-Glo, 72 h. Potency, µM (titrated, usually from 46.1 µM), actives largely listed as cytotoxic. 400,000 tested, 3.4% active. AID 1347076; also: nearly all actives have a fitted effect of over 60% in size
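KB-V1 MDR subline cells in DMEM (phenol-red free, 10% FBS) exposed to compounds in qHTS concentration series for 72 h at 37 degrees C. Viability read by CellTiter-Glo luminescence; concentration-effect curves fitted after normalization and correction.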
MCF10A rerep – DNA re-replication induction in MCF 10a cells | MCF 10A DNA re-replication, Hoechst nuclear intensity, 48 h | Potency, µM (series often up to 46.1 µM), actives largely listed as activators | 350,000 tested, 2.9% active | AID 624296; also: nearly all actives have a fitted effect of over 50% in size
HT1080NT lethal – kills 2HG-producing HT-1080-NT fibrosarcoma cells; HT-1080-NT fibrosarcoma viability, CellTiter-Glo ATP luminescence, 48 h; 360,000 tested, 1.6% active; Potency, µM (doses to about 46.1 µM), hits mostly cytotoxic;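 also: NT is the 2HG producing partner of a matched IDH1 knockdown line; nearly all actives have a fitted effect of over 55% in size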
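Viability of the 2HG-overproducing fibrosarcoma line after 48 hours of compound exposure at 37 degrees C was determined by luminescence with CellTiter-Glo, and concentration-effect curves were then fitted and categorized.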
Of the large screens only hits and unclear results are named; the others gave an inactive call. Calls follow the shape of the dose curve; as a rule, active = well fitted curve in the direction sought with a large enough effect; inconclusive = small, poorly fitted or top-dose-only effect, or another doubt; inactive = no such curve, though single readings can be large; an effect the other way counts as inactive or inconclusive.

Cc1cc(C)nc(NC(N)=NCCc2ccccc2)n1	SW480 rereplic 16µM, HT1080 IDH1KD tx 23µM, KB-3-1 tox 5.2µM, MCF10A rerep 18µM, HT1080NT lethal 10µM
CNC(=O)c1sc(N2N=C3/C(=C/c4ccccc4)CCCC3C2c2ccccc2)nc1C (stereo not given)	SW480 rereplic 7.08µM, HT1080 IDH1KD tx inconclusive, KB-3-1 tox inconclusive, MCF10A rerep inconclusive
O=C(CCNc1ccccc1)c1cccc([N+](=O)[O-])c1	SW480 rereplic 8.2µM, HT1080 IDH1KD tx inconclusive, MCF10A rerep 3.66µM
CC(C)(C)OC(=O)C[C@@H]1C/C=C\C[C@H](CC(=O)NCCO)C(=O)N2CCC[C@H]2COC1=O	MCF10A rerep inconclusive
CC(C)(C)OC(=O)NCCCCCc1cn([C@@H](CO)C(=O)NCCCCCCCCCCC(=O)N2CCN(C(=O)OC(C)(C)C)CC2)nn1	HT1080 IDH1KD tx 16µM, KB-3-1 tox inconclusive, MCF10A rerep inconclusive, HT1080NT lethal 16µM
CCOc1ncccc1C(=O)N1CCN(c2cccc(C)c2C)CC1	SW480 rereplic 0.73µM, HT1080 IDH1KD tx 0.18µM, KB-3-1 tox 1µM, KB-V1 MDR tox inconclusive, MCF10A rerep inconclusive, HT1080NT lethal 0.18µM
Cc1ccc(S(=O)(=O)ON2C(=O)c3ccccc3C2=O)c(C)c1	SW480 rereplic inconclusive, HT1080 IDH1KD tx inconclusive, MCF10A rerep 13µM, HT1080NT lethal inconclusive
COc1cc(-c2cc3n(C)c(C)c(CCC(=O)O)c(=O)n3n2)cc(OC)c1OC	KB-V1 MDR tox inconclusive (no result: SW480 rereplic, HT1080 IDH1KD tx, MCF10A rerep, HT1080NT lethal)
Cc1cc(NC(=O)CCC(=O)N(CC(=O)NCC2CCCO2)c2ccc(F)c(Cl)c2)no1 (stereo not given)	none
C=CC[C@@H](CC(=O)NCCO)C(=O)NC[C@H](OC(=O)[C@@H](CC=C)Cc1ccc(F)cc1)c1ccccc1	KB-V1 MDR tox inconclusive
CCOCCCNC(=O)/C(C#N)=C/c1ccc(C(=O)OC)cc1	none
CC1(C)OC(=O)C(=Cc2ccc(-c3ccc(S(N)(=O)=O)cc3)o2)C(=O)O1	SW480 rereplic inconclusive, HT1080 IDH1KD tx inconclusive, MCF10A rerep 18.4µM, HT1080NT lethal inconclusive
COc1cccc(/C=N/n2c(C)nc3ccccc32)c1OC	KB-V1 MDR tox 11.6µM
Cc1ccc(S(=O)(=O)CC(=O)Nc2nc(-c3ccccc3)cs2)cc1	KB-V1 MDR tox 18.4µM
O=c1[nH]c(Sc2ccc([N+](=O)[O-])cc2[N+](=O)[O-])nc2ccccc12	SW480 rereplic inconclusive, HT1080 IDH1KD tx inconclusive, KB-V1 MDR tox inconclusive, MCF10A rerep 6.5µM
Cc1sc2ncnc(OCC(=O)N3CCN(S(=O)(=O)c4ccc(Cl)cc4)CC3)c2c1C	none
COc1cc(OC)c(OC)cc1CNC(=O)c1ccc(S(=O)(=O)N2CCCCC2)cc1	KB-V1 MDR tox 7.31µM
COc1cc(/C=N/N(c2ccccc2)c2ccccc2)ccc1O	SW480 rereplic inconclusive, HT1080 IDH1KD tx 16µM, KB-3-1 tox inconclusive, MCF10A rerep inconclusive, HT1080NT lethal 18µM
CCC1(C)CC2(CCCN(CCC(=O)c3ccccc3)C2)CCO1 (stereo not given)	MCF10A rerep 20.6µM
N=c1ccn(Cc2ccc(Cl)cc2)cc1	KB-3-1 tox 4.6µM
COc1ccccc1N1CCN(C(=O)c2cc3c(C)nc4ccccc4c3o2)CC1	KB-3-1 tox inconclusive, KB-V1 MDR tox inconclusive, HT1080NT lethal inconclusive
Cc1cc(C)n(-c2ncc(C#N)cn2)n1	KB-3-1 tox inconclusive
O=C(O)[C@H](CC(=O)N1C[C@H]2CCCC[C@H]2C1)Cc1ccccc1	none (no result: HT1080 IDH1KD tx, KB-3-1 tox, KB-V1 MDR tox, HT1080NT lethal)
COC(=O)[C@@]1(Cc2ccc(F)cc2)[C@H]2c3cc(C(=O)N4CCCC4)n(CCF)c3C[C@H]2CN1C(=O)c1ccccc1	KB-3-1 tox inconclusive, KB-V1 MDR tox inconclusive, HT1080NT lethal inconclusive (no result: SW480 rereplic, MCF10A rerep)
CCOc1ccc(NC(=O)COC(=O)c2ccccc2OCC(=O)N(C)C)cc1	KB-3-1 tox inconclusive (no result: SW480 rereplic, HT1080 IDH1KD tx, MCF10A rerep, HT1080NT lethal)
Cc1cc(C)c2[nH]c(=O)c(CN(CC3CCCO3)C(=S)NCc3ccco3)cc2c1 (stereo not given)	none
N#CC/C(N)=N/Nc1nc2ccccc2nc1Cc1ccccc1	SW480 rereplic inconclusive, HT1080NT lethal inconclusive
CCOC(=O)C1CCCN(C(=O)c2ccc3nc(-c4cccc(OC)c4)oc3c2)C1 (stereo not given)	SW480 rereplic 16µM, HT1080 IDH1KD tx 6.5µM, KB-3-1 tox 5.8µM, MCF10A rerep inconclusive, HT1080NT lethal inconclusive
Cc1csc2c1c(=O)n(O)c(=O)n2Cc1ccccc1	none (no result: SW480 rereplic, HT1080 IDH1KD tx, MCF10A rerep, HT1080NT lethal)
Cc1ccc(Nc2nc(CSc3nnnn3-c3ccccc3)cs2)cc1	KB-3-1 tox inconclusive, KB-V1 MDR tox 14.6µM
CN(NC(=O)C(=O)NCc1ccco1)C(=O)Nc1ccc(Cl)cc1	HT1080 IDH1KD tx inconclusive (no result: SW480 rereplic, MCF10A rerep)
CCCNC(=S)N1CCC(NC(=O)c2ccc(C)cc2)CC1	none
COc1ccccc1N1CCN(C(c2cccs2)C(C)NS(=O)(=O)c2ccccc2)CC1 (stereo not given)	KB-3-1 tox inconclusive
CC(=O)c1ccc(S(=O)(=O)NCCC(=O)OCC(=O)N(Cc2ccccc2)C(C)(C)C)cc1	KB-V1 MDR tox 20.6µM
O=C(CSc1oc(-c2cccs2)nc1S(=O)(=O)c1ccccc1)Nc1ccc(F)cc1	none (no result: SW480 rereplic, HT1080 IDH1KD tx, MCF10A rerep, HT1080NT lethal)
O=C(NCc1ccccc1)C(c1cccs1)N(Cc1cccs1)C(=O)c1cnccn1 (stereo not given)	KB-V1 MDR tox 2.6µM, MCF10A rerep inconclusive
CCCCN(CC)S(=O)(=O)c1ccc(C(=O)Nc2nnc(CSC)o2)cc1	SW480 rereplic inconclusive, HT1080 IDH1KD tx inconclusive, KB-3-1 tox inconclusive, MCF10A rerep inconclusive
CCn1c(O)c(/C=C2\C=NN=C2c2ccc(C)cc2)sc1=S	MCF10A rerep inconclusive
COc1ccc(NC(=O)C2CCN(Cc3cnn(-c4ccccc4)c3-n3cccc3)CC2)cc1OC	KB-V1 MDR tox inconclusive
CC(C)c1ccc(/C=c2\sc3n(c2=O)C(N)=C(C#N)C(c2ccc(C(C)C)cc2)C=3C(N)=O)cc1 (stereo not given)	SW480 rereplic inconclusive, KB-3-1 tox inconclusive, MCF10A rerep 1.3µM
CCCCCc1c(-c2ccc(F)cc2)ncn1CCc1ccccc1OC	HT1080 IDH1KD tx inconclusive, KB-3-1 tox 18µM, KB-V1 MDR tox 12µM, HT1080NT lethal inconclusive (no result: SW480 rereplic, MCF10A rerep)
COc1cc(C2CC(=O)N(Cc3cccc(F)c3)c3ccccc3S2)cc(OC)c1OC (stereo not given)	KB-3-1 tox inconclusive, KB-V1 MDR tox 16µM (no result: SW480 rereplic, HT1080 IDH1KD tx, MCF10A rerep, HT1080NT lethal)
Cc1ccc(S(=O)(=O)N2CCCCC2)cc1NC(=O)C1CCC1	KB-V1 MDR tox 23µM
COC(=O)c1ccc(-c2sc3nc(N4CCOCC4)c4c(c3c2N)CC(C)(C)OC4)o1	SW480 rereplic 0.71µM, MCF10A rerep inconclusive
O=C(Nc1ccn(Cc2c(F)c(F)c(F)c(F)c2F)n1)c1ccc(COc2ccccc2Cl)cc1	HT1080 IDH1KD tx inconclusive, KB-3-1 tox inconclusive
O=C(N/N=C/C=C/c1ccccc1)c1n[nH]c2c1CCC2	SW480 rereplic 2.1µM, HT1080 IDH1KD tx 1.3µM, KB-3-1 tox 1.3µM, KB-V1 MDR tox 1µM, MCF10A rerep 1.5µM, HT1080NT lethal 1.8µM
CCCCCCCCN1C(=O)[C@H](CC(=O)NCCCC)C[C@@]2(C(=O)OC)CC(C)(C)CC=C12	HT1080 IDH1KD tx inconclusive, KB-3-1 tox inconclusive, KB-V1 MDR tox 21µM, HT1080NT lethal inconclusive (no result: SW480 rereplic, MCF10A rerep)
COc1cccc(C2=CC(c3ccccc3F)n3ncc(C(=O)Nc4ccc(F)cc4)c3N2)c1 (stereo not given)	KB-3-1 tox inconclusive (no result: SW480 rereplic, HT1080 IDH1KD tx, MCF10A rerep, HT1080NT lethal)
Cc1cccc(C(=O)Oc2ccc(/C=N/O)cc2)c1	none
